# PubChem BioAssay (EPA / NIEHS)
# Several values for one entry are separate records, joined by “and”; a condition that tells them apart may be missing. Equal entries are not always repeated. Results filed as inconclusive are left out. Some structures have more than one record in an assay (separate samples or runs), and their calls can disagree. Activity calls are given as the source filed them. How the source made its calls: active means hit-call score of the fitted dose curve at least 0.9, where 1 is the maximum; inconclusive means response in the unintended direction; inactive means score below 0.9. Peptide text beside a SMILES is read from it.
# Experiments:
# [1] = ATG_XTT_Cytotoxicity: Cytotoxicity Assessment in the Attagene TRANS-FACTORIAL HepG2 Assay (AID 2283584)
# How it was run: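 Cells: human HepG2, transiently transfected with MRTU reporter constructs. Exposure 24 h. Readout: XTT, cell number. Baseline/neg ctrl DMSO; loss-of-signal scored.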
# [2] = target: Cellular tumor antigen p53 (Homo sapiens) (UniProt P04637); assay: TOX21_p53_BLA_p2_ratio: Tox21 HCT-116 p53 Agonism Beta-lactamase Assay, Ratio, Phase 2 (AID 2283592)
# How it was run: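 HCT116 p53-bla; 4000 cells/well; 5 h pre-incubation; cpd in DMSO, 217-fold dilution; 16 h 37C/5% CO2; CCF4-AM 2 h RT; Ex 405, Em 460/530 ratio; DMSO = baseline; positive fitting direction.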
# [3] = TOX21_p53_BLA_p2_viability: Viability Assessment in the Tox21 HCT-116 p53 Agonism Beta-lactamase Assay, Phase 2 (AID 2283591);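 further: compound exposure lasted 16 h at 37 °C; actives lower the ATP signal meaning cytotoxicity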
# How it was run: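 HCT-116 p53-bla cells (4000/well) rested 5 h at 37C, then received compounds in DMSO (217-fold dilution) for 16 h at 37C, 5% CO2. After the CCF4 read, CellTiter-Glo was added; ATP luminescence was read after 30 min at room temperature.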
# [4] = TOX21_p53_BLA_p3_viability: Viability Assessment in the Tox21 HCT-116 p53 Agonism Beta-lactamase Assay, Phase 3 (AID 2283593);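 further: cells exposed to compound for 16 h before reading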
# How it was run: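 HCT-116 cells (4000/well) rested 5 h at 37C, then got DMSO compounds by pin tool (217-fold dilution) for 16 h at 37C, 5% CO2. After the bla read, CellTiter-Glo was added and luminescence read at 30 min, room temperature.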
# Sequence of Cellular tumor antigen p53 (Homo sapiens) (P04637 whole entry, looked up): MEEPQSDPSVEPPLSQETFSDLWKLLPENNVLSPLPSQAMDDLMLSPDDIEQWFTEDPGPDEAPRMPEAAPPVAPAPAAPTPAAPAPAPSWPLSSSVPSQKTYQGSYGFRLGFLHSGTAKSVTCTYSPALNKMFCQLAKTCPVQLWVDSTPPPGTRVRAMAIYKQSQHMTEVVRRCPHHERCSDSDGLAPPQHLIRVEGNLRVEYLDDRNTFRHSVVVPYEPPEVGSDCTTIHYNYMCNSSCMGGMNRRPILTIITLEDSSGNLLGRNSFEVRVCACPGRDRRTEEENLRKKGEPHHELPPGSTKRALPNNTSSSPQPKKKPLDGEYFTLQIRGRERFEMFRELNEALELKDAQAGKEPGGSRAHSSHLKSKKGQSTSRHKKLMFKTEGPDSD
structure (smiles),measurement,setting,value
O=C(OCCc1ccccc1)c1ccccc1,outcome,[1],inactive
same,outcome,[2],inactive
COC(=O)[C@H](Cc1ccccc1)NC(=O)[C@@H](N)CC(=O)O (H-Asp-Phe-OMe),outcome,[3],inactive
same,outcome,[2],inactive
Clc1cc(Cl)c(Cl)c(Cl)c1Cl,outcome,[1],inactive
same,outcome,[2],inactive
same,outcome,[4],inactive
CCCCCOC(=O)CCCCC,outcome,[1],inactive
same,outcome,[2],inactive
same,outcome,[4],inactive
COc1ccc(C(=O)c2ccccc2)c(O)c1,outcome,[3],inactive
same,outcome,[2],inactive
CCCCOCC(C)O (centres undefined),outcome,[3],inactive
same,outcome,[2],inactive
CC(CCC(=O)O)(c1ccc(O)cc1)c1ccc(O)cc1,outcome,[1],inactive
same,outcome,[2],inactive
C=CC(=O)OCC(C)OCC(C)OCC(C)OC(=O)C=C (centres undefined),outcome,[1],inactive
same,outcome,[2],inactive
same,outcome,[4],inactive
CC(=O)CCC=C(C)C,outcome,[3],inactive
same,outcome,[2],inactive
CCCCCCCCCCCC(C)=O,outcome,[1],inactive
same,outcome,[4],inactive
CCCCNC(=S)NCCCC,outcome,[3],inactive
same,outcome,[2],inactive
same,outcome,[4],inactive
CCCCCC[C@@H](O)C/C=C\CCCCCCCC(=O)OCC(O)CO (some centres undefined),outcome,[1],inactive
same,outcome,[2],inactive
same,outcome,[4],inactive
CC(C)(O)Cc1ccccc1,outcome,[1],inactive
same,outcome,[2],inactive
CO[Si](CCCS)(OC)OC,outcome,[1],inactive
same,outcome,[2],inactive
CCc1occc(=O)c1O,outcome,[3],inactive
CCC(C)(O)CCCC(C)C (centres undefined),outcome,[1],inactive
same,outcome,[2],inactive
same,outcome,[4],inactive
CC(C)c1cc(C(C)C)cc(C(C)C)c1,outcome,[3],inactive
CO[Si](C)(C)OC,outcome,[1],inactive
same,outcome,[2],inactive
CCCCCCCOC(=O)c1ccc(O)cc1,AC50,[3],44.8 µM (active)
same,outcome,[3],inactive
same,AC50,[2],58.9 µM (active) and 86.4 µM (active)
O=c1c(O)c(-c2ccc(O)cc2O)oc2cc(O)cc(O)c12,outcome,[3],inactive
O=C(O)CC(C(=O)O)S(=O)(=O)O (centres undefined),outcome,[1],inactive
same,outcome,[2],inactive
same,outcome,[4],inactive
CCCCCCCCCCCC(=O)OCC,outcome,[3],inactive
same,outcome,[2],inactive
same,outcome,[4],inactive
N#Cc1ccc(C2CCCc3cncn32)cc1 (centres undefined),outcome,[3],inactive
same,outcome,[2],inactive
CCCCOCCOCCOC(C)=O,outcome,[1],inactive
same,outcome,[2],inactive
same,outcome,[4],inactive
Oc1c(Cl)cc(Cl)c(Cl)c1Cl,outcome,[3],inactive
same,AC50,[2],34.4 µM (active) and 22.5 µM (active)
Cc1cccc(C(C)(C)C)c1O,outcome,[3],inactive
same,outcome,[2],inactive
O=C(C=Cc1ccccc1)OCCc1ccccc1,outcome,[1],inactive
same,outcome,[2],inactive
same,outcome,[4],inactive
O=C(OCc1ccccc1)c1ccc(O)cc1,outcome,[3],inactive
same,outcome,[2],inactive
C=Cc1ccc(OC(C)=O)cc1,outcome,[1],inactive
same,outcome,[2],inactive
C=C[C@@]1(C)CC(=O)[C@]2(O)[C@@]3(C)[C@@H](O)CCC(C)(C)[C@@H]3[C@H](O)[C@H](OC(C)=O)[C@@]2(C)O1,outcome,[3],inactive
same,outcome,[2],inactive
CC(=O)C(C)C,outcome,[3],inactive
Nc1ncnc2nc[nH]c12,outcome,[1],inactive
same,outcome,[2],inactive
C=C(C)C(=O)OCCOC(=O)C(=C)C,outcome,[3],inactive
same,outcome,[2],inactive
CC(=O)OC1CCCCC1C(C)(C)C (centres undefined),outcome,[3],inactive
same,outcome,[2],inactive
same,outcome,[4],inactive
CCCCC1CCC(=O)O1 (centres undefined),outcome,[2],inactive
COC(=O)c1ccccc1C,outcome,[4],inactive
O=C(O)CCCC(=O)O,outcome,[2],inactive
same,outcome,[4],inactive
CC(=O)c1ccc(S(=O)(=O)NC(=O)NC2CCCCC2)cc1,outcome,[3],inactive
same,outcome,[2],inactive
same,outcome,[4],inactive
C=C(C)OC(C)=O,outcome,[3],inactive
same,outcome,[2],inactive
same,outcome,[4],inactive
CC(=O)c1ccccc1O,outcome,[2],inactive
C=CC(=O)OCCCCCCCC(C)C,outcome,[2],inactive
same,outcome,[4],inactive
C=C[Si](OCCOC)(OCCOC)OCCOC,outcome,[3],inactive
same,outcome,[4],inactive
CCC(C)C(=O)OCCc1ccccc1 (centres undefined),outcome,[2],inactive
CCc1cccc(C)c1N,outcome,[3],inactive
same,outcome,[2],inactive
same,outcome,[4],inactive
CC(CC(C)C)=NO,outcome,[3],inactive
same,outcome,[2],inactive
same,outcome,[4],inactive
CCCc1ccc(O)c(OC)c1,outcome,[2],inactive
CC(C)COC(=O)CC(C(=O)OCC(C)C)S(=O)(=O)O (centres undefined),outcome,[3],inactive
same,outcome,[2],inactive
same,outcome,[4],inactive
CC(=O)OC/C=C(/C)CCC=C(C)C,outcome,[2],inactive
CC1=CC(C)C(C=O)CC1 (centres undefined),outcome,[2],inactive
CCCCC(=O)O,outcome,[3],inactive
same,outcome,[2],inactive
same,outcome,[4],inactive
CCCC1CCCC(=O)O1 (centres undefined),outcome,[3],inactive
same,outcome,[4],inactive
CCOC(=O)c1ccccc1C,outcome,[3],inactive
same,outcome,[2],inactive
same,outcome,[4],inactive
CCCC(CC)c1ccccc1 (centres undefined),outcome,[3],inactive
same,outcome,[2],inactive
same,outcome,[4],inactive
COC(=O)CC(C)CCC=C(C)C (centres undefined),outcome,[2],inactive
same,outcome,[4],inactive
CC(C)=CCl,outcome,[3],inactive
same,outcome,[4],inactive
CC1=CCC2CC1C2(C)C (centres undefined),outcome,[3],inactive
same,outcome,[4],inactive
O=C(O)C1CCC(C(=O)O)CC1 (centres undefined),outcome,[3],inactive
same,outcome,[2],inactive
same,outcome,[4],inactive
CC12CCC(CC1)C(C)(C)O2,outcome,[3],inactive
same,outcome,[2],inactive
same,outcome,[4],inactive
C=CC(=O)OCCCCCCCCCC,outcome,[2],inactive
same,outcome,[4],inactive
CCCCCCOC(=O)CCCCC(=O)OCCCCCC,outcome,[3],inactive
same,outcome,[2],inactive
same,outcome,[4],inactive
C[Si](C)(C)N[Si](C)(C)C,outcome,[3],inactive
same,outcome,[2],inactive
same,outcome,[4],inactive
C=CCNCC=C,outcome,[3],inactive
same,outcome,[2],inactive
same,outcome,[4],inactive
Cc1ccccc1CCO,outcome,[3],inactive
same,outcome,[4],inactive
CC(=O)OCCc1ccccc1,outcome,[3],inactive
same,outcome,[4],inactive
OCCCc1ccccc1,outcome,[3],inactive
same,outcome,[2],inactive
same,outcome,[4],inactive
C[Si]1(C)O[Si](C)(C)O[Si](C)(C)O[Si](C)(C)O[Si](C)(C)O1,outcome,[2],inactive
CCCCC(CC)COC(=O)/C=C/c1ccc(OC)cc1 (centres undefined),outcome,[3],inactive
same,outcome,[4],inactive
O=S(=O)(O)c1ccc(N=Nc2c(O)ccc3ccccc23)cc1,outcome,[3],inactive
same,outcome,[2],inactive
same,outcome,[4],inactive
CCCCCCOc1ccc(N)cc1,outcome,[3],inactive
same,outcome,[2],inactive
same,outcome,[4],inactive
CCCCCCCC(=O)OCC(COC(=O)CCCCCCC)OC(=O)CCCCCCC,outcome,[3],inactive
same,outcome,[2],inactive
same,outcome,[4],inactive
CC(C)CCCCCOC(=O)CS,outcome,[3],inactive
same,outcome,[4],inactive
